RECQ1 inh – inhibitors of human RECQ1 DNA helicase. 0.54% of 240,000 active. AID 2549. RECQ1 DNA unwinding, red fluorescence kinetic read. Potency, µM (highest dose often 57.3 µM), for inactives: at the highest dose activity, negative = inhibition, actives largely listed as inhibitors. P46063;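 also: potency is read from the fitted curve at half-maximal effect; plate controls were vehicle for no effect and no enzyme for full effect; nearly all actives have a fitted effect of over 30% in size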
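RECQ1T1 50 nM; forked duplex (20 bp + 30-nt ss tails) 200 nM, ATP 2 mM final; pH 8.0, 2 mM MgCl2, 2.5 ug/ml poly(dI-dC); 15 min compound preincubation; discontinuous kinetic read over 2 h at RT.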
TRb SRC2 PPI – TRbeta-SRC2 interaction inhibition; P10828; TRbeta-SRC2 peptide binding, fluorescence polarization; receptor liganded with 1 µM T3; Potency, µM (titrated, usually from 106 µM), without a hit: at the highest dose activity change, negative = inhibition, actives largely listed as inhibitors; 0.065% of 280,000 active;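 also: potency is read from the fitted curve at half-maximal effect; plate controls were bound peptide for no effect and peptide without receptor for full effect; nearly all actives have a fitted effect of over 50% in size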
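TRb LBD 0.6 uM + Texas Red SRC2 peptide 20 nM, 1 uM T3, Tris buffer w/ 5% DMSO; compound pinned, 5 h RT; FP read ex 555/em 632; normalized to unbound and bound controls.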
ERG-DNA inh – inhibitors of human ERG Ets domain-DNA interaction; P11308; fluorescence polarization, His-ERG Ets domain / labelled DNA; Potency, µM (doses to about 76.9 µM), without a hit: top-dose FP activity, negative = inhibition, hits mostly inhibitors; 0.028% of 370,000 active; AID 624246; active = well fitted inhibition curve with a large enough effect in the polarisation, with a control signal flat; inconclusive = small, poorly fitted or top-dose-only effect, or effect the other way, or a change in a side signal; inactive = no such curve, though single readings can be large or run the other way; the % refers to the polarisation;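 also: polarization taken with two DNA probes labelled with fluorescein and Texas red; potency is read from the fitted curve at half-maximal effect; % of control where 0% means no effect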
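His-tagged ERG Ets domain (1 uM in the protein solution; 300mM KCl, 50mM Tris-HCl, 1mM EDTA, 1mM DTT, pH 7.5) received compound, then a probe mix of 5 nM fluorescein-DNA and 100nM Texas-615-DNA. Fluorescence polarization was read for both dyes.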
TexasRed fluor – Texas Red fluorescence interference in TRb-SRC2 counter-screen. 0.29% of 280,000 active. TRb/SRC2 Texas Red total fluorescence interference. AID 1479. Potency, µM (doses to about 106 µM), inactives show top-dose fluorescence change, negative = quenching; active = well fitted curve in either direction with a large enough effect; inconclusive = small, poorly fitted or top-dose-only effect; also: potency is read from the fitted curve at half-maximal effect; % is scaled to controls: 0 for no effect and ±100 for the full control effect
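Flags fluorescent or light-absorbing compounds by total fluorescence, S + 2P, at 555 nm excitation and 632 nm emission. Mixture: 20 nM Texas Red SRC2 peptide, 0.6 uM human TRb LBD, 1 uM T3, 5% DMSO; compound exposure 5 h at ambient temperature.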
BLM inh – inhibitors of human Bloom syndrome helicase BLM. Potency, µM (top dose mostly 56.1 µM), for the others: at the highest dose activity change, negative = inhibition, hits mostly inhibitors. 0.2% of 350,000 active. recombinant BLM DNA unwinding, fluorescence dequenching;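 also: potency is read from the fitted curve at half-maximal effect; plate controls were vehicle for no effect and no enzyme for full effect; nearly all actives have a fitted effect of over 35% in size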
Target sequence (P54132 whole entry, looked up): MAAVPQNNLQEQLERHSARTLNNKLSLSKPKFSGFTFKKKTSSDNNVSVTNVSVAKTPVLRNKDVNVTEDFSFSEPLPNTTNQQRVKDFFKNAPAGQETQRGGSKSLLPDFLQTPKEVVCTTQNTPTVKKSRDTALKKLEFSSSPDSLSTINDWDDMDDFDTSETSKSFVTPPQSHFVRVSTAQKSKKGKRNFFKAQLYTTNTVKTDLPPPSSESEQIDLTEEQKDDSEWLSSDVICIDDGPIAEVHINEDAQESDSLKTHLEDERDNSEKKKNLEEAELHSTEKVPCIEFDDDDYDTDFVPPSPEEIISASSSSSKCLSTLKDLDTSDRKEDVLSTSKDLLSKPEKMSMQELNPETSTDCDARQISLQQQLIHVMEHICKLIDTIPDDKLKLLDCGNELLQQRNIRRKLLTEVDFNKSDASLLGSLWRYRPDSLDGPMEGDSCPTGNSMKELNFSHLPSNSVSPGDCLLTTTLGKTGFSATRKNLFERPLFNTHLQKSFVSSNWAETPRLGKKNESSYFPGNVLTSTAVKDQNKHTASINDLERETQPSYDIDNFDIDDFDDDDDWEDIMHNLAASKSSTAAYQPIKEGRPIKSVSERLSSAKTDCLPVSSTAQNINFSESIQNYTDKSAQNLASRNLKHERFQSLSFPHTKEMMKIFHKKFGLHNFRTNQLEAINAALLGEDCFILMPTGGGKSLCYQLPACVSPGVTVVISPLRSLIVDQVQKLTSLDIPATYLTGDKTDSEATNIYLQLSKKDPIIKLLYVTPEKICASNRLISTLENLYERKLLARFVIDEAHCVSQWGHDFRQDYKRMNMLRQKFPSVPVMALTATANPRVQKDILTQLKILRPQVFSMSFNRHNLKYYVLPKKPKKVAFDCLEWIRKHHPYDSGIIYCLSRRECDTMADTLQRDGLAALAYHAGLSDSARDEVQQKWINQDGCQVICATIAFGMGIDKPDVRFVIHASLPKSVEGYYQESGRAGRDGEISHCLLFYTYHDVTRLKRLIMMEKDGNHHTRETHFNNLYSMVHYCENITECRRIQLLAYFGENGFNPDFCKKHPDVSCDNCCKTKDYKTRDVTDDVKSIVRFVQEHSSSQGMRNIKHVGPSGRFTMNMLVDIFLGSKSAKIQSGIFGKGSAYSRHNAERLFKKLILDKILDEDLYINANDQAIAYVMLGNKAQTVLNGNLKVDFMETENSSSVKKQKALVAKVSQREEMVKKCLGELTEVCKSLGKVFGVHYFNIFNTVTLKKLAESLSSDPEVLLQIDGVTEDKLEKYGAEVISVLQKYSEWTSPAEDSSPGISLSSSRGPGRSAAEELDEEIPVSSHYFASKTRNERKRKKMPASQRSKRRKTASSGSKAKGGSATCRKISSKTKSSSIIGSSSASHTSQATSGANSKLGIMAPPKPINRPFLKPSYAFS
RGS12 GoLoco inh-1 – blocks human Gai1 binding to RGS12 GoLoco peptide, red readout. P63096. Gai1:RGS12 GoLoco peptide FP, rhodamine, 10 min. Potency, µM (titrated, usually from 61.6 µM), without a hit: top-dose activity, negative = inhibition, hits mostly inhibitors. 0.44% of 230,000 active; active = well fitted inhibition curve with a large enough effect, not every such curve was filed as active; inactive = no such curve, though single readings can be large or run the other way; also: potency is read from the fitted curve at half-maximal effect; % is scaled to controls: 0 for no effect and ±100 for the full control effect; nearly all actives have a fitted effect of over 30% in size
RGS12 GoLoco inh-2 – RGS12 (human) GoLoco motif inhibition, red FP | shares compounds with RGS12 GoLoco inh-1 | 50% of 110 active | AID 2390 | Potency, µM (titrated, usually from 57.1 µM), inactives show at the highest dose activity, negative = inhibition, most hits filed as inhibitors | Gai1/rhodamine-RGS12 GoLoco peptide fluorescence polarization
An asterisk follows results filed as active; i = inactive; ? = inconclusive; nt = not tested or not shown; [ ] = remark or other dose. Compounds with a hit are over-represented: about 0.71% of the library has one in this group of screens. Unless noted, calls follow the shape of the dose curve; as a rule, active = well fitted curve in the direction sought with a large enough effect; inconclusive = small, poorly fitted or top-dose-only effect, or another doubt; inactive = no such curve, though single readings can be large; an effect the other way counts as inactive or inconclusive.

SMILES	RECQ1 inh	TRb SRC2 PPI	ERG-DNA inh	TexasRed fluor	BLM inh	RGS12 GoLoco inh-1	RGS12 GoLoco inh-2
Cc1sc(NC(=O)CSc2n[nH]c(N)n2)c(C#N)c1C	nt	nt	10.6%	nt	nt	nt	nt
N#C/C(=C\c1ccccc1)C(=O)Nc1sc2c(c1C(N)=O)CCC2	nt	-4.6%	2.9%	-0.1%	-5.1%	nt	nt
O=C1c2cccc3c(O)ccc(c23)C(=O)N1Cc1ccco1	?	-5.6%	?	-7.1%	-9.1%	11.2µM*	10µM*
COc1ccc(CN(CCC(c2ccc(F)cc2)C2CCOC(C)(C)C2)C(=O)c2ccco2)cc1 (configuration not stated)	25.1µM*	-3.1%	3.8%	-1.4%	-6.6%	8.0%	nt
CCC(NC(=O)NCc1ccccc1)(C(F)(F)F)C(F)(F)F	-3.4%	-17.7%	7.3%	-4.0%	-1.1%	9.9%	nt
CCOC(=O)c1cc2c(ccn2C)n1Cc1ccccc1Cl	-6.3%	1.0%	-0.1%	-0.8%	-4.1%	1.8%	nt
C=CCN1c2ccccc2[C@]23C[C@@H](C(=O)OC)N(S(=O)(=O)c4ccc5c(c4)OCCN5C)C2=NC(C(=O)OC)=C(C(=O)OC)[C@H]13	-8.5%[11.5 µM]	7.9%[11.2 µM]	nt	-3.4%[11.2 µM]	-6.6%[12.4 µM]	4.9%[14.2 µM]	nt
Cc1cc(C)c2c(=O)n(CC(=O)Nc3cccc(Cl)c3C)sc2n1	1.6%	1.5%	5.8%	0.1%	-4.8%	3.98µM*	14.1µM*
O=C(CSCc1ccccc1)N/N=C/c1ccc(OCC(=O)N2CCCCC2)cc1	-1.8%	15.0%	2.3%	0.9%	3.1%	-5.2%	5.5%
O=C(O)c1ccc(Cl)c2c1C1C=CCC1C(c1ccccn1)N2 (configuration not stated)	-9.5%	?	nt	-2.7%	2.5%	10µM*	nt
O=[N+]([O-])c1ccc(Cl)c2c1C1C=CCC1C(c1ccccn1)N2 (configuration not stated)	-16.8%	8.8%[53 µM]	-12.5%	-8.0%[53 µM]	-28.2%	-1.6%	nt
C[C@@H]1CCCN(CP(=O)(c2ccccc2)c2ccccc2)C1	nt	nt	nt	nt	nt	9.5%[14.2 µM]	nt
COc1ccccc1C(=O)Nc1c(C(=O)c2ccccc2)oc2ccccc12	nt	-12.1%	-7.6%	0.0562µM*[quencher]	-6.0%	nt	nt
CCOc1ccc(NC(=O)c2ccc3c(c2)CCN3S(=O)(=O)CC)cc1	nt	1.9%	-1.1%	-1.3%	-16.6%	nt	nt
Cc1ccccc1C(=O)/C(C#N)=N/Nc1c(C)n(C)n(-c2ccccc2)c1=O	-4.2%	-2.9%	-3.4%	7.7%	-4.6%	-2.9%	nt
CCOc1ccccc1CNC(=O)CN1C(=O)c2cccnc2Oc2ccc(C)cc21	nt	-13.1%	2.9%	22.4µM*[quencher]	0.5%	nt	nt
CC(C)Oc1ccc(CNC(=O)CN2C(=O)c3cccnc3Oc3ccc(Cl)cc32)cc1	nt	-0.9%	-1.9%	20µM*[quencher]	-4.3%	nt	nt
O=C1OC(Nc2ncccn2)c2ccccc21 (configuration not stated)	-11.1%	-9.7%	4.3%	-0.5%	-4.7%	4.1%	nt
O=C(Cn1sc2ccccc2c1=O)NC12CC3CC(CC(C3)C1)C2	-12.2%	-1.6%	-2.2%	0.6%	0.4%	28.2µM*	nt
COc1ccc(OC)c(CCNC(=O)Cn2sc3nc(C)cc(C)c3c2=O)c1	-9.6%	-8.9%	nt	-6.2%	2.6%	11.2µM*	3.98µM*
CN=C1N[C@H](c2ccccc2)N(c2ccccc2)S1	i	-3.6%	nt	-2.1%	-0.7%	5.62µM*	12.6µM*
Cc1[nH]c2ccccc2c1C(=O)CN1CCN(C2CCCCC2)CC1	i	-0.3%	nt	-2.9%	-9.1%	1.78µM*	?
O=C(CSc1nnc(-c2ccccc2)n1-c1ccccc1)NCc1ccco1	-2.7%	-0.4%	-0.3%	3.0%	0.3%	-7.5%	7.4%
C[C@]12C=CC(=O)N[C@@H]1CC[C@@H]1C2CC[C@]2(C)C(C(=O)Nc3cc(C(F)(F)F)ccc3C(F)(F)F)CC[C@@H]12 (some centres not stated)	nt	-0.8%	nt	-1.1%	4.3%	13.2%	nt
CC(=O)c1cccc(NC(=O)c2cnn(-c3cccc(C)c3)c2-n2cccc2)c1	nt	5.3%	-0.6%	-0.9%	1.5%	nt	nt
SMILES	RECQ1 inh	TRb SRC2 PPI	ERG-DNA inh	TexasRed fluor	BLM inh	RGS12 GoLoco inh-1	RGS12 GoLoco inh-2
O=C(Cn1cc[n+](CC(=O)c2ccccc2)c1)c1ccccc1	22.4µM*	2.1%	-1.2%	4.8%	-0.3%	4.0%	nt
O=C(O)c1ccccc1-c1oc2cc(O)ccc2c(=O)c1Oc1ccccc1	-0.2%	2.8%	nt	-0.4%	-1.4%	-23.2%	nt
COc1ccc2c(Sc3ccc(Cl)cc3)c(C(=O)N3CCCCC3)[nH]c2c1	nt	0.3%	1.1%	-0.8%	-6.7%	nt	nt
O=C(NCC(c1ccco1)N1CCc2ccccc2C1)C(=O)Nc1ccc(F)cc1F (configuration not stated)	nt	nt	-17.3%	nt	nt	nt	nt
CCCCn1c(=O)[nH]c2nc3cc(NC(C)=O)ccc3nc2c1=O	-7.5%	4.1%	16.4%	-3.5%	-3.4%	10.4%	76.8%
Cc1ccc2nc(C)cc(C(=O)OCC(=O)Nc3c(C)n(C)n(-c4ccccc4)c3=O)c2c1	-7.1%	-0.8%	1.0%	1.4%	-1.8%	-2.6%	nt
O=S(=O)(Nc1cc2nc3ccccc3nc2n1Cc1ccccc1)c1ccc(Cl)cc1	6.1%	-26.2%[53 µM]	-9.7%	1.4%[53 µM]	5.01µM*	11.0%	nt
O=C(Nc1cccc(Nc2cc(Nc3cccc(C(F)(F)F)c3)ncn2)c1)C1CC1	nt	nt	nt	nt	nt	nt	5.8%
CCn1c(SCC(=O)N(C(C)C)C(C)C)nnc1-c1cc2ccccc2cc1O	-16.3%	-1.0%	4.6%	-3.9%	-6.3%	3.16µM*	?
CO[Si](OC)(OC)c1ccccc1	nt	-4.4%[201 µM]	nt	-0.4%[201 µM]	nt	nt	nt
O=C(c1ccc(F)cc1F)N1CCC(c2nc(-c3ccc(S(=O)(=O)N4CCCC4)cc3)no2)CC1	nt	-3.2%	8.1%	0.9%	1.3%	nt	nt
Cc1nc(/N=C(\N)NC(=O)c2ccccc2)nc2ccccc12	-9.0%	-15.5%	4.8%	-3.4%	3.1%	9.8%	nt
Cc1cc(C)c2c(=O)n(CC(=O)Nc3ccc(Br)c(C)c3)sc2n1	-4.5%	1.8%	4.8%	-2.7%	0.1%	-25.6%	-13.7%
Cc1ccc(Nc2nc(N/N=C/c3c[nH]c4ccccc34)nc(N3CCOCC3)n2)cc1	-2.8%	-4.4%	-11.3%	631µM*[quencher]	-7.1%	104.1%	nt
CC(C)c1cccc(C(C)C)c1	nt	1.0%[201 µM]	nt	-1.9%[201 µM]	nt	nt	nt
CCCCOc1ccc(C2OC34CCCCC3C(C#N)(C#N)C2(C#N)C(=N)O4)cc1 (configuration not stated)	i	-12.8%	-5.1%	3.4%	-5.5%	25.1µM*	nt
COc1ccc(CSCC(=O)N/N=C/c2ccc(OCC(=O)N3CCCCC3)cc2)cc1	-4.3%	-5.8%	nt	-1.5%	3.9%	3.55µM*	?

Screening results (PubChem)
